# Assay results: article PMC4336329 (PLoS ONE, 2015)
# In all, about 310,000 compounds went through this assay and about 2,200 (0.71%) showed an effect of 50% or more. Effects have a minus sign here. The full list was thinned out, with strong results kept by preference.
# Target: human ether-à-go-go-related gene (hERG) potassium channel (human, UniProt Q12809)
# Experiment: primary screen, population patch clamp on CHO cells stably expressing hERG; higher = less effect of the substance
# Chain of human ether-à-go-go-related gene (hERG) potassium channel (Q12809 whole entry, looked up): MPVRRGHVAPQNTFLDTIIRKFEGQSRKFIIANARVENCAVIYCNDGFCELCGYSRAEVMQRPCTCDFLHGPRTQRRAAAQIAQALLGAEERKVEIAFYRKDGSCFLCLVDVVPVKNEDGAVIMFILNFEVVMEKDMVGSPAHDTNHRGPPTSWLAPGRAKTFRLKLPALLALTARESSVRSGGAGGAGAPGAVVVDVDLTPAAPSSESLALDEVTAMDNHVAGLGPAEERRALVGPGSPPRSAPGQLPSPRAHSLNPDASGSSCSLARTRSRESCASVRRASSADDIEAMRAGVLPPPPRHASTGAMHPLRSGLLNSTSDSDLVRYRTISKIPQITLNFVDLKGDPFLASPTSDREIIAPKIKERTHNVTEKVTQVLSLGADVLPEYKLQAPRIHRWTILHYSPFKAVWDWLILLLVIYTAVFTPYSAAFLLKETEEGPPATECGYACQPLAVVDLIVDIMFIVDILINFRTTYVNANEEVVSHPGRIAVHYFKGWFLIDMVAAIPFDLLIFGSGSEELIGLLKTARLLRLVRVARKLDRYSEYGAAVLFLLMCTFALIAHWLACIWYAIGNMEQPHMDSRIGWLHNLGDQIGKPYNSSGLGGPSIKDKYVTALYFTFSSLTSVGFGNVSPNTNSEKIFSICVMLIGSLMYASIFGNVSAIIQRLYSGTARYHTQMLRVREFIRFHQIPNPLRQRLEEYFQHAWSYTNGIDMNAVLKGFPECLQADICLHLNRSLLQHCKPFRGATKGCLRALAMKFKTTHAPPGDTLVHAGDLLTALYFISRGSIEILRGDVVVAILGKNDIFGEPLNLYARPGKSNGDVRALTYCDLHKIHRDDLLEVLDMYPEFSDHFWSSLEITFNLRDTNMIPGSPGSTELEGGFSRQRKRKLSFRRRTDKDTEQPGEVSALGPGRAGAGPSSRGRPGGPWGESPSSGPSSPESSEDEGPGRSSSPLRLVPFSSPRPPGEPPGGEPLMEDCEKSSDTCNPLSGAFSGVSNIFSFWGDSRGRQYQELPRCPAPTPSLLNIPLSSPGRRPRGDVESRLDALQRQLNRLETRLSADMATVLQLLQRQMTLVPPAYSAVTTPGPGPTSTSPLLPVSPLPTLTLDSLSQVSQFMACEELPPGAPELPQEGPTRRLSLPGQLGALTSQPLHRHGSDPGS
row,SMILES,"hERG current change (%, negative = inhibition) at 1uM [%]"
1,COc1ccccc1Nc1ncnc2ccc(C)cc12,12.7
2,COCCN1Cc2cccc(C(=O)NCc3ccccc3OC)c2C1=O,3.2
3,CCCCNC(=O)N1CCN(Cc2ccc(F)cc2)CC1,9.29
4,c1csc(-c2nc(N3CCOCC3)c3ccccc3n2)c1,5.11
5,CC(=O)c1ccccc1NC(=O)COC(=O)c1ccc2c(c1)nc(C)n2-c1ccccc1,20.6
6,CCOc1ccc(Nc2nc(Cc3nnc(SCC(=O)NC4CCCCC4)n3C)cs2)cc1,-7.35
7,CCCN(CCC)CC(O)CN(c1ccccc1)S(=O)(=O)c1ccc(C)cc1 (stereo not drawn),-88.6
8,COc1cccc(/C=C/C(=O)OCC(=O)Nc2cc(C(F)(F)F)ccc2Cl)c1,8.68
9,C#CCOCCOCCOCCNc1nc(N2CCOCC2)nc(N2CCN(C(=O)Cn3cc(CCC[NH+]=C(N)N)nn3)CC2)n1.[Cl-],17.5
10,O=C1c2ccccc2C(O)(c2ccccc2)N1C1CC1 (stereo not drawn),-8.45
11,Cc1ccc(S(=O)(=O)Nc2cccc(Cl)c2)cc1NC(=O)c1cccnc1,5.21
12,Cc1ccc(C)c(Nc2ncnc(N)c2[N+](=O)[O-])c1,9.83
13,CCOc1ccc(C2NC(=O)c3n[nH]c(C)c32)cc1 (stereo not drawn),9.09
14,Cc1c(CC(=O)N[C@@H](C)C(=O)O)c(=O)oc2cc3occ(-c4ccccc4)c3cc12,18.2
15,COc1ccc(CCC(=O)Nc2nc3ccccc3[nH]2)cc1,5.78
16,COc1cccc(N2CCN(S(=O)(=O)c3c(C)[nH]c(C)c3C(=O)N3CCCCC3)CC2)c1,15.2
17,CCC(C)NS(=O)(=O)c1ccc(NC(C)=O)cc1 (stereo not drawn),11.2
18,CCC1CCCCN1Cc1nc(Cc2ccccc2Cl)no1 (stereo not drawn),4.88
19,COc1ccc(/C=N/NC(=O)c2cccnc2)cc1CN1CCc2cc(OC)c(OC)cc2C1C (stereo not drawn),1.82
20,N#Cc1nc(-c2ccc(F)cc2)oc1NCc1cccc2c1OCO2,13.6

row,SMILES,"hERG current change (%, negative = inhibition) at 1uM [%]"
1,N=c1c2c(ncn1Cc1ccco1)Oc1c(ccc3ccccc13)C2c1ccccc1 (stereo not drawn),1.59
2,N#Cc1ccc(CN2CCN(C(=O)c3ccc(S(=O)(=O)N4CCCCCC4)cc3)CC2)cc1,-5.24
3,CCc1ccc(CN2CCC(Oc3ccc(C(=O)N4CCCCC4)cc3)CC2)cc1,-61.5
4,Cc1cc(N2CCN(S(=O)(=O)c3ccc4ccccc4c3)CC2)n2ncnc2n1,-48.4
5,CN1C2C=C(N(C(=O)c3ccc(Cl)cc3)c3ccccc3)CC1CC2.Cl (stereo not drawn),-69.8
6,CC1CCCC(C)N1CC(O)COc1ccc(Cl)cc1 (stereo not drawn),-57.6
7,Cn1c(CN2CCCCC2)nc2cc(NS(=O)(=O)c3ccc(Cl)cc3)ccc21,-9.75
8,COc1ccc(CN2CCN(Cc3cc(=O)oc4cc(C)ccc34)CC2)c(OC)c1OC,-87.6
9,CN(C)CCCNC(=O)c1ccc(Cl)c(S(=O)(=O)N2CCCCCC2)c1.Cl,-70
10,O=C(C1CCCCC1)N1CCN(c2ccnc3cc(Cl)ccc23)CC1,-27.1
11,Br.CCCCCN1C2=NCCN2c2ccccc21,-58.9
12,CCCCOC(=O)c1ccc(NC(=O)/C=C/c2cccs2)cc1,1.76
13,CCOC(=O)COc1ccc(S(=O)(=O)NCc2ccncc2)cc1,8.78
14,CC1CCN(CCOc2ccccc2-c2ccccc2)CC1.O=C(O)C(=O)O,-8.4
15,COc1ccc(C(=O)OCCc2sc[n+](CC(=O)c3ccccc3)c2C)cc1.[Br-],9.69
16,Cc1cc2oc(=O)cc(CN3CCN(Cc4ccccc4)CC3)c2cc1Cl,0.748
17,O=C(NCC1CCCO1)c1cccc2ccccc12 (stereo not drawn),17.8
18,CCOC(=O)C1(CCOc2ccccc2)CCN(Cc2ccc(C#CCCO)cc2)CC1,0.161
19,CCn1cc(/C=C/C(=O)Nc2c(C)nn(Cc3ccccc3)c2C)cn1,6.45
20,CCCN1CCN(S(=O)(=O)c2c(C)[nH]c(C)c2C(=O)N2CCCCC2)CC1,-0.989

row,SMILES,"hERG current change (%, negative = inhibition) at 1uM [%]"
1,COc1ccc2c(c1)c(C(=O)C(C)N1CCCCC1)c(C)n2C (stereo not drawn),16.9
2,N#Cc1cc2c(=O)n3ccccc3nc2n(Cc2cccnc2)c1=O,2.54
3,CCOC(=O)C1=C(C)NC(C)=C(C(=O)OCC)C1c1ccc(Br)o1,9.3
4,COc1ccc(N2CCN(CCCNC(=O)C(=O)c3c(C)n(C)c4ccccc34)CC2)cc1,-9.85
5,CCOC(=O)N1CCc2c(sc(NC(=O)CN3CCN(C)CC3)c2C(=O)Nc2ccccc2)C1,-85.6
6,CCN(CC)S(=O)(=O)c1ccc(C(=O)NCc2ccc3[nH]c4c(c3c2)CCCC4)cc1,16.4
7,Brc1ccc2c(c1)OCCOCCOc1cc(Br)ccc1OCCOCCOCCO2,-6.77
8,Cc1ccc2nc3c(cc(C(=O)NCCc4ccccc4)c(=N)n3CCN3CCOCC3)c(=O)n2c1,-82.9
9,O=c1nc2ccccc2c2n1CC(CN1CCN(c3ccc(F)cc3)CC1)N2 (stereo not drawn),-65.6
10,Br.CCCCCCCCCCn1c2c(c(=N)c3c1CCC3)CCC2,-71.7
11,O=C(c1ccc(-n2cccc2)cc1)N1CCN(Cc2ccccc2)CC1,-59.9
12,C#CCCOC(=O)N1C2=NC(C(=O)OC)=C(C(=O)OC)[C@@H]3N(C)c4ccc(OC)cc4[C@]23C[C@H]1C(=O)OC,-0.338
13,Cc1ccc(CN2CCN(Cc3cc4ccccc4o3)CC2CCO)cc1 (stereo not drawn),-12.5
14,Cc1ccc(C(=O)N/C(=C/c2cccs2)C(=O)N2CCCCCC2)cc1,-13.9
15,Cl.Nc1ccc(N2CCN(CCCCN3C(=O)C4CCCN4C3=O)CC2)cc1.O (stereo not drawn),18.3
16,COc1cc(CNC23CC4CC(CC(C4)C2)C3)ccc1OCc1ccccc1.Cl,1.77
17,O=[N+]([O-])c1ccc2c(c1)OCCOCCOCCOCCOCCOCCO2,-32.5
18,CCc1noc(C)c1C(=O)Nc1sc(C(=O)N(C)C)c(C)c1C(=O)OC,-6.16
19,COc1ccc(C(=O)Nc2nnc(SCC(=O)NC3CCCC3)s2)c(OC)c1,14.4
20,O=C(CN1CCN(S(=O)(=O)c2ccc(F)c(F)c2)CC1)Nc1ccccc1C(=O)NC1CC1,-23.7
